From PubChem
Spn MK inh: S. pneumoniae mevalonate kinase inhibition; purified MK, PK/LDH-coupled NADH absorbance 340 nm; inhibition, % at 10 µM; 0.48% of 65,000 active; AID 555;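 active = ranked among the strongest by inhibition in the single 10 µM screen, a fixed top-ranked set picked for dose follow-up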
A340 absorber: absorbance at 340 nm | AID 708 | fold change at 10 µM | 65,000 tested, under 10 active | compound absorbance at 340 nm, fold over control;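 active = at 10 µM dose, initial 340 nm absorbance at least 2 fold that of control wells; inactive = change under 2 fold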;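 also: initial absorbance extrapolated from kinetic A340 decline of NADH oxidation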
Spn PMK inh: inhibitors of Streptococcus pneumoniae phosphomevalonate kinase; 0.49% of 65,000 active; inhibition, % at 10 µM; AID 539; purified PMK, PK/LDH-coupled NADH absorbance 340 nm;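 active = top-ranked compounds by inhibition in the single 10 µM screen, taking a fixed number of the strongest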;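 also: 0% = full reaction with DMSO carrier and 100% = background rate without enzyme reaction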
Fluor 339 460: intrinsic fluorescence of library compounds, ex339/em460 – biochemical, MLSMR library, data from DPM-DC assay, artefact control, profiling panel; 5.5% of 65,000 active; compound autofluorescence, ex339/em460 nm, NADH buffer; active compounds read high; 1 = no-compound wells, NADH background; fluorescence fold increase at 10 µM;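 active = at 10 µM, mean starting fluorescence two-fold or more over control wells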;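 also: signal is the first read of a kinetic run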
DPM-DC inhibit: blocks S. pneumoniae diphosphomevalonate decarboxylase; purified DPM-DC, PK/LDH coupled NADH fluorescence; calls only at 10 µM; 0.49% of 65,000 active; AID 556;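 active = the 320 compounds with the highest percent inhibition in the single-dose primary screen, excluding strongly autofluorescent ones, cut at about 32% in these data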;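 also: kinetic rate of NADH fluorescence loss reporting ADP formed by the decarboxylase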
NADH enzymes: inhibition of NAD/NADH coupling enzymes, library profiling; coupled PK/LDH NADH assays, four targets; IC50, µM (series often up to 10 µM), for inactives: top-dose inhibition; 0.02% of 65,000 active; AID 774;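 active = single-dose screening hits from any of four coupled enzyme assays that gave an IC50 when retested across doses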;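 also: the DPM-DC format reads NADH fluorescence rather than 340 nm absorbance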
Starred values were filed as active, the others as inactive; i = inactive; . = not tested or not shown; + = active, no number. This is a sample that favours compounds with a hit; in the whole collection about 6.5% have one here.

SMILES	Spn MK inh	A340 absorber	Spn PMK inh	Fluor 339 460	DPM-DC inhibit	NADH enzymes
Cn1c(/N=C/c2ccc3c(c2)OCO3)nc2ccccc21	10	1.1	8	2.1*	.	9%
O=C(Nc1ccon1)c1cnc2sccn2c1=O	5	1.1	0	3.2*	i	8%
COc1ccc2[nH]c(=O)c(CN(C(C)=O)c3cccc(C)c3)cc2c1	0	1.1	7	3.2*	i	5%
O=C(NCc1cccs1)C(Cc1ccccc1)n1cccc1 (stereo unspecified)	12	0.97	2	1	i	2%
O=C(CCc1nc2ccccc2c(=O)[nH]1)OCC(=O)N1CCN(S(=O)(=O)c2ccccc2)CC1	0	1	28*	1.1	i	9%
Cc1ccc(C2C3=C(CC(C)(C)CC3=O)NC3=C2C(=O)CC(C)(C)C3)o1	10	1	13	1.1	i	9%
O=c1c2ccccc2nc2n1CCCCN2	3	1.1	9	3.8*	.	6%
CCOc1ccc2[nH]c(=O)c(CN(Cc3ccccc3)C(=O)N3CCCC3)cc2c1	8	1	15	2.1*	i	7%
CCOC(=O)N1CCC(NC(=O)C2CCN(c3ccc(N4CCOCC4)nn3)CC2)CC1	1	1	9	4.9*	.	5%
Cc1csc2ncc(C(=O)NCc3ccccn3)c(=O)n12	6	1.2	10	2.1*	.	8%
CCN(CC)S(=O)(=O)c1ccc2c(c1)c(=O)c(C(=O)N1CCN(c3ccccc3)CC1)cn2C	3	1	5	1	i	3%
OCCCc1nc2n(n1)C(c1cccs1)C=C(c1ccccc1)N2 (stereo unspecified)	9	1.1	9	2.1*	.	9%
CC(C)N(Cc1nc(-c2ccccc2)no1)C(=O)CN(C)S(=O)(=O)c1ccccc1	8	1	12	1.1	i	7%
c1ccc2c(-c3nc4ncccc4o3)cccc2c1	8	1.1	4	3.8*	.	6%
O=C(NCc1ccccc1)N(Cc1cc2cc3c(cc2[nH]c1=O)OCCO3)CC1CCCO1 (stereo unspecified)	2	1.1	4	3.7*	.	3%
Cc1ccc2oc(=O)c3cc(C(=O)NCc4ccco4)sc3c2c1	4	1.1	9	2*	.	7%
Cc1cc(C(=O)NCCCN2CCN(C3CCCCC3)CC2)n(-c2ccccc2)n1	10	1	0	1.1	i	1%
Cc1cc(=O)n2[nH]c(-c3ccccc3Cl)cc2n1	0	0.98	25*	1.1	i	8%
Cc1cccc(CCNC(=O)c2nnc(Cc3ccc(Cl)cc3)o2)c1	5	1.1	2	1.1	i	2%
Cc1cc(F)ccc1S(=O)(=O)Nc1ccccc1C(=O)Nc1ncn[nH]1	9	1	0	2.3*	.	5%
Cc1ccc(-c2cc(-c3ccc(C)o3)nc(N)c2C#N)cc1	12	1	0	3.8*	.	6%
CCOC(=O)c1c(COc2ccccc2)oc2ccc(O)cc12	4	1	0	1.1	i	1%
Cc1nn2c3c(cnc2c1-c1ccccc1)C(=O)CCC3	7	1.1	3	1.1	i	3%
Cc1nn2c(N3CCN(C(=O)c4ccco4)CC3)cc(C(C)(C)C)nc2c1-c1ccccc1	0	1.1	0	2.6*	i	0%
Cc1nc2cc(NC(=O)NCc3ccco3)ccc2n1C	10	0.97	8	1.1	+	39%
SMILES	Spn MK inh	A340 absorber	Spn PMK inh	Fluor 339 460	DPM-DC inhibit	NADH enzymes
Cc1cccc(NC(=O)c2cc(N3CCOCC3)nc3ccccc23)c1	10	1	2	1.9	i	4%
Cc1ccc2c(c1)nc(NCCO)n2C	4	1	13	2.1*	i	10%
COC(=O)c1cccc(Nc2nc3ccccc3nc2C)c1	4	1.1	3	1.3	i	4%
N#Cc1c(NC(=O)c2ccc(Br)o2)n(-c2ccccc2)c2nc3ccccc3nc12	12	1	2	3*	.	3%
CC(C)(C)OC(=O)NCCCCCc1nnc(SCC(=O)Nc2cccc(Cl)c2)o1	7	0.99	12	1.1	i	6%
COc1ccccc1-n1c(SCC(=O)Nc2ccccc2C)nc(O)cc1=O	9	1	7	1.1	i	5%
Cn1c(=O)c2c(ncn2CC(=O)Nc2cc(Cl)c(Cl)cc2Cl)n(C)c1=O	9	0.98	16	1.1	i	12%
CC(C)OC(=O)CSc1nc(N)c(C#N)c(-c2cccs2)c1C#N	0	1.1	0	1.2	i	0%
O=C1OC(Nc2ccc(F)cc2F)c2ccccc21 (stereo unspecified)	2	1	15	1	i	6%
O=c1c(O)c(-c2ccc3c(c2)OCO3)oc2ccccc12	1	1.1	13	3*	i	14%
CCOc1ccc(-c2nc3n(c(=O)c2C#N)CCCS3)cc1	11	1.1	8	2.8*	i	14%
COC(=O)c1oc2ccc(Br)cc2c1NC(=O)c1ccccc1	5	1.1	10	3.2*	i	12%
COc1ccc(-n2c(Cc3cccn3C)nnc2SCC(=O)Nc2ccc(C(C)=O)cc2)cc1	2	1.1	5	1.1	i	2%
COc1ccc(S(=O)(=O)N(CC(=O)NCC2CCCO2)c2ccccc2)cc1OC (stereo unspecified)	0	1	7	1.1	i	2%
Cc1c(Cc2ccccc2)c(=O)oc2c(C)c(OCc3nn[nH]n3)ccc12	5	1.1	12	3.9*	.	9%
O=C(Cc1cn2ccsc2n1)Nc1nc2c(s1)CN(Cc1ccccc1)CC2	7	1	15	1.1	i	7%
CCCCOc1ccccc1C(=O)NCC(=O)O	7	1	6	1.1	i	5%
CCCc1cc(=O)[nH]c(Nc2cc(OC)ccc2OC)n1	8	0.98	0	1	i	6%
CCOc1ccc(OCC)c(N=c2oc3c(C)ncc(CO)c3cc2C(N)=O)c1	1	1	4	0.97	i	2%
CCOC(=O)C1CCN(C(=O)Nc2ccc3nc(C)c(C)nc3c2)CC1	5	1	12	2.9*	.	3%
CCOC(=O)c1sc2nc(N3CCOCC3)c3c(c2c1N)CCCC3	6	1.1	7	3.7*	.	7%
O=C(NCc1ccccn1)C1CCCN(S(=O)(=O)c2cccc3nsnc23)C1 (stereo unspecified)	3	1	11	1.1	i	5%
COc1ccc(-c2cc3ccccc3n2CC(O)CN2CCN(CCO)CC2)cc1 (stereo unspecified)	6	1	8	1.2	i	6%
Cc1ccc(-n2cc(C(C)(C)C)[nH]c2=S)cc1	9	0.99	5	1.1	i	5%
